MK inhibit – S. pneumoniae mevalonate kinase inhibition; purified MK, PK/LDH-coupled NADH absorbance 340 nm; inhibition, % at 10 µM; 0.48% of 65,000 active; AID 555;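 active = ranked among the strongest by inhibition in the single 10 µM screen, a fixed top-ranked set picked for dose follow-up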
NADH enzymes – inhibitors of enzymes used to reach an NAD/NADH endpoint | 0.02% of 65,000 active | IC50, µM (titrated, usually from 10 µM), for the others: at the top dose inhibition | AID 774 | coupled PK/LDH NADH assays, four targets;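 active = single-dose screening hits from any of four coupled enzyme assays that gave an IC50 when retested across doses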;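 note: the DPM-DC format reads NADH fluorescence rather than 340 nm absorbance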
Autofluor 339 – intrinsic fluorescence of library compounds, ex339/em460 – biochemical, MLSMR library, data from DPM-DC assay, artefact control, profiling panel | compound autofluorescence, ex339/em460 nm, NADH buffer; hits give high values; 1 = no-compound wells, NADH background | 5.5% of 65,000 active | AID 709 | fluorescence fold increase at 10 µM;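 active = at 10 µM, mean starting fluorescence two-fold or more over control wells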;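 note: signal is the first read of a kinetic run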
DPM-DC inhibit – blocks S. pneumoniae diphosphomevalonate decarboxylase. purified DPM-DC, PK/LDH coupled NADH fluorescence. calls only at 10 µM. 0.49% of 65,000 active;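 active = the 320 compounds with the highest percent inhibition in the single-dose primary screen, excluding strongly autofluorescent ones, cut at about 32% in these data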;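 note: kinetic rate of NADH fluorescence loss reporting ADP formed by the decarboxylase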
A340 absorber – absorbance at 340 nm; compound absorbance at 340 nm, fold over control; fold change at 10 µM; 65,000 tested, under 10 active;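 active = at 10 µM dose, initial 340 nm absorbance at least 2 fold that of control wells; inactive = change under 2 fold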;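 note: initial absorbance extrapolated from kinetic A340 decline of NADH oxidation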
Spn PMK inh – blocks S. pneumoniae phosphomevalonate kinase. purified PMK, PK/LDH-coupled NADH absorbance 340 nm. inhibition, % at 10 µM. 0.49% of 65,000 active. AID 539;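 active = top-ranked compounds by inhibition in the single 10 µM screen, taking a fixed number of the strongest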;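 note: 0% = full reaction with DMSO carrier and 100% = background rate without enzyme reaction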
Numbers without * were called inactive; i = inactive; · = no result shown; + = active, no number. A selection: hits, their analogues and other compounds. The true share with any hit is near 6.5%.

SMILES	MK inhibit	NADH enzymes	Autofluor 339	DPM-DC inhibit	A340 absorber	Spn PMK inh
O=C1c2ccccc2C(O)N1Cc1ccco1 (configuration not stated)	8.0	6.0%	1.07	i	1.02	10.0
Cc1c(CN(C)CCc2ccccc2)c(=O)n(-c2ccccc2)n1C	34.0	11.0%	1.07	i	1.04	0.0
CCCn1c(C)nc2c(c1=O)c1nc3ccccc3nc1n2-c1ccc2c(c1)OCCO2	3.0	31.0%	2.6*	+	1.15	0.0
COc1ccc(N2CCN(C(c3ccco3)c3sc4nc(C)nn4c3O)CC2)cc1 (configuration not stated)	8.0	12.0%	1.03	i	1.03	27.0*
CCN1CCCC1CNC(=O)c1cc2c(-c3ccc(Cl)cc3)nn(C)c2s1 (configuration not stated)	6.0	5.0%	2.13*	·	1.1	3.0
CCOC(=O)C1=C(C)NC(=O)NC1/C(C)=C/c1ccccc1 (configuration not stated)	0.0	14.0%	1.13	i	1.04	38.0*
C/C(=N\O)c1ccc2c3ccccc3n(C)c2c1	11.0	10.0%	2.7*	i	1.04	1.0
COc1ccc(S(=O)(=O)NCC(=O)N(CC(=O)NCC2CCCO2)c2cc(C)ccc2C)cc1 (configuration not stated)	11.0	4.0%	1.01	i	1.02	0.0
CCOC(=O)c1c(NC(=O)c2ccco2)sc2c1CCCC2	7.0	9.0%	2.1*	·	1.07	10.0
C=CCN1C(=O)C2C(C(=O)NC)C3(C)C=CC2(O3)C1C(=O)NCc1ccc(OC)cc1 (configuration not stated)	3.0	1.0%	1.13	i	0.97	1.0
Clc1ccc(-c2nnc3sc(-c4ccc(Br)o4)nn23)c(Cl)c1	10.0	7.0%	1.77	i	1.06	10.0
Cc1cc(C)c(C#N)c(N2CCCC(C(N)=O)C2)n1 (configuration not stated)	2.0	6.0%	4.14*	·	1	9.0
CCN1CCN(C(=O)c2nn(-c3ccc(C)cc3)c(=O)c3c2c2ccccc2n3C)CC1	10.0	8.0%	1.44	i	1.02	13.0
COc1ccc2c(C)cc(=O)oc2c1C	7.0	8.0%	2.09*	·	1.07	9.0
COc1ccc(-c2nn(-c3ccccc3)cc2C(=O)N2CCOCC2)cc1	1.0	1.0%	1.07	i	1.03	2.0
Nc1c2c(nc3ccccc13)N(C1CCCCC1)CC2	49.0*	25.0%	2.32*	·	1.11	0.0
CCN(CC)CCCN(Cc1cc2cc(OC)ccc2[nH]c1=O)C(=O)Nc1ccc(F)cc1	1.0	9.0%	2*	i	1.09	9.0
CCCOc1ccc(-c2nnc(-c3ccco3)o2)cc1	15.0	7.0%	2.19*	i	1.01	5.0
O=C(CSc1nc(-c2cccs2)cc(C(F)(F)F)n1)NCc1ccco1	13.0	7.0%	1.1	i	1.14	9.0
Cc1cc2nc3c(c(=O)n2[nH]1)CCCC3	6.0	6.0%	1.22	i	1.03	7.0
CC(C)(C)c1cc(=O)n2c(C#N)c(C#N)nc2[nH]1	4.0	7.0%	5.03*	·	1.05	9.0
O=C(Nc1ccon1)c1cnc2sccn2c1=O	5.0	8.0%	3.22*	i	1.13	0.0
Cc1ccc2[nH]c(=O)c(CN(CC3CCCO3)C(=O)c3ccco3)cc2c1 (configuration not stated)	3.0	1.0%	1.57	i	1.06	0.0
CCCc1cc(N2CCN(c3ccccn3)CC2)n2nc(C)c(-c3ccccc3)c2n1	9.0	6.0%	2.84*	i	1	0.0
O=C1Nc2ccccc2C1=Nc1ccc(-c2nnc3n2CCCCC3)cc1	0.0	6.0%	1.07	i	1	18.0
SMILES	MK inhibit	NADH enzymes	Autofluor 339	DPM-DC inhibit	A340 absorber	Spn PMK inh
CCn1cc(C(=O)O)c(=O)c2cc(F)c(N3CCN(C(=O)Nc4ccccc4)CC3)cc21	0.0	4.0%	1.73	i	1.04	0.0
C=C(C)Cn1c(NCCC)nc2c1c(=O)n(C)c(=O)n2C	3.0	6.0%	1.06	i	1.03	11.0
OCCNCC1(O)C2CC3CC(C2)CC1C3 (configuration not stated)	12.0	15.0%	1.06	i	0.99	26.0*
O=C1CC(N2CCN(c3ccc(C(=O)c4ccc(F)cc4)cc3)CC2)C(=O)N1 (configuration not stated)	11.0	6.0%	1.08	i	1.27	4.0
CCOC(=O)C1CCCN(S(=O)(=O)c2ccc(OC)c3ccccc23)C1 (configuration not stated)	10.0	5.0%	1.01	i	1.05	5.0
O/N=C1/CCc2cccc3cccc1c23	5.0	5.0%	1.17	i	1.04	11.0
Cc1ccnc(N2CCC(C(=O)Nc3ccc(Oc4ccccc4)cc3)CC2)n1	0.0	10.0%	1.22	i	1	29.0*
CC(=O)c1cc2c(cc1NC(=O)CCc1ccccc1)OCO2	19.0	13.0%	2.27*	i	1.01	9.0
Cn1nc(-c2ccc(Cl)cc2)c2cc(C(=O)NCCN3CCOCC3)sc21	5.0	8.0%	2.13*	·	1.1	10.0
COc1ccccc1OCc1nnc(SCC(=O)c2cc(Cl)ccc2OC)o1	2.0	2.0%	1.04	i	1	2.0
CCOC(=O)c1cnc(SCC(=O)Nc2nc(C)c(C)s2)nc1N	8.0	5.0%	1.15	i	1.04	7.0
Cn1c(=O)c2c(n(C)c1=O)=NC1(CCCCC1)ON=2	6.0	6.0%	1.08	i	0.99	12.0
O=C1OCc2cccc3cccc1c23	19.0	17.0%	2.1*	·	1.07	15.0
COc1ccc(CN(C)CCc2ccccn2)c(OC)c1OC	68.0*	24.0%	1.09	i	1.04	4.0
CC(CC(=O)O)CC(=O)Nc1ccccc1C(=O)O (configuration not stated)	2.0	4.0%	1.13	i	1.07	7.0
CCCN(CC(=O)c1cc(C)n(C)c1C)S(=O)(=O)c1cccc(C(F)(F)F)c1	6.0	15.0%	2.93*	+	1.01	8.0
CN1c2ccccc2-c2nc3ccccc3n2C1c1ccncc1 (configuration not stated)	5.0	5.0%	1.91	i	1.05	10.0
O=C1Nc2ccc(NS(=O)(=O)c3cccs3)c3cccc1c23	2.0	3.0%	1.06	i	1.04	8.0
CN(C)CCNC(=O)c1coc(=O)c(Br)c1	9.0	10.0%	3.71*	·	1.07	10.0
Cc1ccc(-c2nc(NC(=O)CSc3nnc(C)s3)ns2)cc1	3.0	3.0%	1.08	i	1.04	7.0
COc1ccc2c(c1)c1ncn(CCN3CCCC3)c(=O)c1n2C	9.0	10.0%	3.69*	·	1.05	10.0
CCc1nnc(NC(=O)C(C)N2C(=O)C3C4C=CC(C4)C3C2=O)s1 (configuration not stated)	8.0	6.0%	1.03	i	0.97	9.0
CCCn1c(-c2ccccc2)nc2c(=O)n(C)c(=O)[nH]c21	0.0	0.0%	2.19*	·	1.05	0.0
CN1CCc2c(sc3c2C(=O)NC(c2ccccn2)N3)C1 (configuration not stated)	3.0	12.0%	2.41*	i	1.04	15.0
COC(=O)CCn1nnc(-c2cccs2)n1	3.0	1.0%	1.05	i	0.97	0.0
